PrP 5UTR inh = suppresses PrP 5' UTR mRNA reporter expression. cell-based PrP 5' UTR mRNA reporter, plate reader. inhibition, % (no concentration beside the values). actives 0.35% (n = 340,000). AID 488862; in the data active means inhibition above about 52%; further: 0 = median of the neutral control wells
BJeLR lethal = BJeLR cell viability loss. BJeLR (HRASV12) viability, CellTiter-Glo ATP luminescence, 48 h. inhibition, % (test concentration not listed). actives 0.17% (n = 300,000); in the data active means inhibition above about 50%; inconclusive means no clear call, values can overlap the other calls
PfHsp40 yeast = rescue of PfHsp40-mediated yeast toxicity | S. cerevisiae expressing PfHsp40, growth rescue, ATP luminescence | growth rescue, % at 12.5 µM | actives 0.68% (n = 340,000) | AID 504582; in the data active means growth rescue above about 28%, passing the limit was not always enough; inconclusive means no clear call, values can overlap the other calls;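 further: yeast W303a lacking pdr1 and pdr3 grown in galactose medium; growth measured after three days at 30 °C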
PrPC TRFRET = reduces human prion protein on the cell surface | AID 720596 | inhibition, % at 13.8 µM | actives 0.43% (n = 370,000) | cell surface PrPC, TR-FRET read-out; in the data active means inhibition above about 24%; further: 0% = median of the test wells and 100% = reference compound wells
PriA SSB inh = K. pneumoniae PriA-SSBct interaction inhibition. AlphaScreen SSBct-PriA binding, biotinylated peptide. inhibition, % at 33 µM. actives 0.6% (n = 430,000). AID 1272365; in the data active means inhibition mostly above about 37%, no sharp cut-off; inactive means mostly below about 20%;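 further: plate controls were negative control peptide for no effect and reference peptide for full effect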
RecA intein inh = inhibitors of M. tuberculosis RecA intein splicing; P9WHJ3; cell-free RecA intein splicing, fluorescence; AID 2221; inhibition, % (no concentration beside the values); actives 0.75% (n = 290,000); in the data active means inhibition above about 30%; inconclusive means no clear call, values can overlap the other calls;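 further: 0% = vehicle wells and 100% = reference inhibitor control wells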
Target sequence (P9WHJ3 whole entry, looked up): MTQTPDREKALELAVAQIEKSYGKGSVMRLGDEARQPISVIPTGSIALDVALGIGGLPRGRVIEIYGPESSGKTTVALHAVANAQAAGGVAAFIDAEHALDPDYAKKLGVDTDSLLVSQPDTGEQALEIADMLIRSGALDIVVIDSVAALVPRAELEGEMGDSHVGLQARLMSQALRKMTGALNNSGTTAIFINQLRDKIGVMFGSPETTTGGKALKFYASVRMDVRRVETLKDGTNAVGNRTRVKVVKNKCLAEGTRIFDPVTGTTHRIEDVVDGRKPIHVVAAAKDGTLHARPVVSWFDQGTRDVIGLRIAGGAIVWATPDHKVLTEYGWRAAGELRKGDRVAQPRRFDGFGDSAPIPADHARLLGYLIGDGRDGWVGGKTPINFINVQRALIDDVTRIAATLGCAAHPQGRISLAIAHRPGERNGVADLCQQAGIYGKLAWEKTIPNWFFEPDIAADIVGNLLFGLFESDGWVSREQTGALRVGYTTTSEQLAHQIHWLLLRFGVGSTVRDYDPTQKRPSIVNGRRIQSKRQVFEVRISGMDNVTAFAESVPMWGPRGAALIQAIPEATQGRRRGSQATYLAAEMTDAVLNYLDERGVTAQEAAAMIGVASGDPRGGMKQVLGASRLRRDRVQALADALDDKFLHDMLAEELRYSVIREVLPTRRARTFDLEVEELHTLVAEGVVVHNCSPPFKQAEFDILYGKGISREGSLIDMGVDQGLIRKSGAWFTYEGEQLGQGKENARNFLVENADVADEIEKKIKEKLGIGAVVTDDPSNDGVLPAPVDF
* hit, by the source's call; u = inconclusive; x = no result shown. Compounds with a hit are over-represented: about 1.9% of the library has one in this group of screens.

SMILES | PrP 5UTR inh | BJeLR lethal | PfHsp40 yeast | PrPC TRFRET | PriA SSB inh | RecA intein inh
COC(=O)c1ccc2c(c1)C(=O)/C(=C/c1cn(-c3ccccc3)nc1-c1cccs1)O2 | x | x | x | x | -20 | x
CCCCOc1ccc(C(=O)Nc2cnc(N3CCOCC3)nc2)cc1 | x | x | x | x | -21 | x
CCCCCCC(NC(=O)c1ccc(C)cc1)C(=O)O (stereo not drawn) | -7 | x | -1 | 2 | 57* | x
CCC(NC(=O)c1ccccc1NC(=O)c1ccc(OC)cc1)C(=O)N1CCCC1 (stereo not drawn) | -31 | 11 | 0 | -4 | -6 | 1
O=C(NC=NOCc1cccc(C(F)(F)F)c1)N1OC[C@@H]2COc3ccc4ccccc4c3[C@@H]21 | x | x | x | x | 45* | x
CCn1c(=O)c(C(=O)NCc2ccc(OC)cc2)c(O)c2ccccc21 | -5 | 3 | 6 | 5 | 0 | 3
COCCNC(=O)CCSc1nc(-c2ccc(OC)cc2)cc(C(F)(F)F)n1 | 0 | -1 | 0 | -2 | -21 | 2
O=C(CSc1nnc(-c2ccccn2)n1Cc1ccco1)c1ccc(Cl)cc1 | -24 | 12 | 5 | 0 | 90* | 5
CN1CCCC1CCNC1C2CC3CC(C2)CC1C3 (stereo not drawn) | -23 | 23 | -1 | -3 | 41* | 2
CCOC(=O)C1(Cc2cccc(Cl)c2)CCCN(C(=O)c2occc2C)C1 (stereo not drawn) | -9 | -5 | 122* | 11 | -9 | 6
O=C1C(Cl)=C(NCC2CCCO2)C(=O)N1C1CCCCC1 (stereo not drawn) | -77 | 2 | 1 | -10 | -7 | x
OCCC#Cc1c(-c2ccsc2)sc2ccccc12 | -9 | -4 | 56* | 5 | -4 | 10
CCOC(=O)CNC(=O)CN1CCN(Cc2nc3ccccc3[nH]2)CC1 | x | x | x | x | -4 | x
CC(=NNC(=S)NCc1ccccc1)c1cccc(Br)c1 | x | x | x | x | -1 | x
COc1ccc(OCC(=O)Nc2ccc(N3CCN(C(=O)c4ccccc4)CC3)c(Cl)c2)cc1 | -34 | -2 | 39* | 7 | 7 | 1
O=[N+]([O-])c1cnc(Nc2ccc(S(=O)(=O)Nc3nccs3)cc2)c([N+](=O)[O-])c1 | x | x | x | x | 38* | x
NC(=NOC(=O)c1cccc(Cl)c1)c1cccnc1 | x | x | x | x | 7 | x
CS(=O)(=O)N1CCC(CNC(=O)CSC2CCCC2)CC1 | x | x | x | x | -7 | x
O=[N+]([O-])c1cc(Cl)c2cccnc2c1O | -21 | 6 | 142* | -16 | 67* | 1
O=[N+]([O-])c1cc(F)c2cccnc2c1O | -7 | 0 | 73* | -12 | -10 | 7
CC(=O)Nc1cc2c(cc1[N+](=O)[O-])-c1ccccc1C2=NO | -24 | x | 1 | -17 | -2 | x
CCOC(=O)c1sc(=NC(=O)/C=C/c2ccc([N+](=O)[O-])s2)n(C)c1C | x | x | x | x | -10 | x
Nc1nc(CCl)nc(Nc2cccc3ccccc23)n1 | x | 125* | x | -1 | -5 | 16
CN(CCO)c1ncnc2nc[nH]c12 | -25 | -3 | 0 | -1 | 104* | 1
Cc1c(C(=O)N(C)C)sc2nc(-c3ccccn3)[nH]c(=O)c12 | -19 | -6 | 0 | -5 | 47* | 4
SMILES | PrP 5UTR inh | BJeLR lethal | PfHsp40 yeast | PrPC TRFRET | PriA SSB inh | RecA intein inh
COc1ccc(S(=O)(=O)N2c3ccc(F)cc3CCC2C)cc1 (stereo not drawn) | 50 | 62* | 6 | 15 | -23 | 10
CCOc1ccc(NC(=S)Nc2cccc3cnccc23)cc1 | -15 | 5 | -1 | -12 | 33 | 2
CCCn1c(/N=C/c2ccccc2O)nc2ccccc21 | -7 | -4 | 0 | -1 | x | x
Nc1nc(-c2cccc(-c3csc(N)n3)n2)cs1 | x | x | x | x | 114* | x
COc1ccc(-c2cnc(SCC(N)=O)n2-c2cccc(C(F)(F)F)c2)cc1 | x | x | x | x | 18 | x
Cc1ccccc1NC(=S)NCc1ccc2c(c1)cc(C)n2C | -21 | -1 | 0 | 13 | 36 | -1
O=C(O)/C(=C\c1ccc2ccccc2c1)c1cccc2ccccc12 | 4 | 0 | 117* | -4 | 4 | 12
S=C1NC[C@H](c2ccccc2)N1CCCCC1CCCCC1 | -21 | 8 | 330* | 5 | 0 | 9
COc1cc(C=NNC(=O)C(Cc2c[nH]c3ccccc23)NC(=O)OCc2ccccc2)cc([N+](=O)[O-])c1O (stereo not drawn) | x | x | x | x | 44 | x
O=C(O)/C(=C\c1ccc(-c2ccc(F)cc2)o1)c1ccccc1 | -7 | x | 37* | -7 | -1 | x
CCCCCCCCCCCOc1ccc(C(=O)Oc2ccc(OCCCCCCCC)cc2)cc1 | x | x | x | x | 1 | x
COc1cccc(NC(=O)CSc2nc3cc(-c4ccccc4)sc3c(=O)n2C)c1 | x | x | x | x | -1 | x
CNC(=S)NNC(=O)c1sccc1OCc1ccc(Cl)cc1Cl | -26 | 6 | -1 | -5 | -7 | -1
COc1ccc(NC(=O)C2CC2)cc1-n1cnnn1 | -27 | -8 | -1 | 5 | -16 | -1
CC1CCc2c(sc3nc(C4CC4)nc(N4CCN(C(=O)c5ccco5)CC4)c23)C1 (stereo not drawn) | -25 | -8 | 161* | 17 | -9 | 29
C=CCNC(=O)C(=O)NCCc1ccc(Cl)cc1 | x | x | x | x | -2 | x
CC1=NN(c2ccccc2)C(=O)/C1=C\c1ccc(Oc2ccc([N+](=O)[O-])cc2[N+](=O)[O-])cc1 | -9 | -1 | 0 | -40 | 21 | 84*
O=C(CSc1ncnc2c1nnn2Cc1ccccc1F)N1CCN(c2ccccc2)CC1 | -13 | 5 | 2 | 6 | 0 | 43*
O=C(c1ccc(=O)n(Cc2ccc(F)cc2)n1)N1CCN(c2ccc(F)c(Cl)c2)CC1 | x | x | x | x | -8 | x
O=C(Nc1cnn(C2CCOCC2)c1)c1ccc(-n2cccc2)cc1 | x | x | x | x | -21 | x
CCOc1cccc2cc(C(=O)NCCn3nc(-c4cccnc4)ccc3=O)c(=O)oc12 | x | x | x | x | -14 | x
CCOc1cc2[nH]c(=S)n(C3CC3)c(=O)c2cc1OCC | 7 | 3 | 0 | -7 | -10 | 0
Cc1ccnc(NC(c2ccsc2)c2ccc3ccc(C)nc3c2O)c1 (stereo not drawn) | -24 | -11 | 250* | 3 | -21 | -2
COC(=O)c1ccc2c(c1)C(C)(C)C(/C=C/c1ccc(OC)c(OC)c1OC)=[N+]2C | -24 | 52* | -1 | 12 | -11 | 2
CSCC[C@H](N)c1nc(-c2ccncc2)no1 | x | x | x | x | 2 | x
SMILES | PrP 5UTR inh | BJeLR lethal | PfHsp40 yeast | PrPC TRFRET | PriA SSB inh | RecA intein inh
Cn1nnnc1N=NC(=NNc1ccccc1)c1ccccc1 | x | x | x | x | 11 | x
CC1(C)CC(=NNC(=S)Nc2ccccc2F)c2cc(O)ccc2O1 | x | x | x | x | 45* | x
Cc1cc(C)n(-c2cc(NC(=O)COc3ccccc3F)ncn2)n1 | x | x | x | x | -3 | x
O=C(CSc1ccc(F)cc1)N1CCC(Oc2cccnn2)CC1 | x | x | x | x | -2 | x
COc1ccc(-c2csc(NC(=O)c3ccccc3F)c2C(=O)O)cc1 | -23 | -12 | 310* | 12 | -14 | 2
NCC(=O)NCc1nc(Cc2ccccc2)no1 | x | x | x | x | 10 | x

Bioassay records: PubChem BioAssay, several laboratories
